Measured values: paper PMC3218832

Target: C-Rel subunit;p50 subunit (Homo sapiens;Homo sapiens, UniProt Q04864;P19838 1-285;7-356)
Test: protein binding microarray; high values mean tight binding
Conditions: dsDNA, one strand shown

| Sequence | binding signal [z-score] |
| --- | --- |
| AAATGCTTCCC | 0.16 |
| AAGATGCCCCC | 1.03 |
| GAGGTTGCCCT | -0.77 |
| CGAAGACTCCC | -0.657 |
| GGATGCATCCC | -1.05 |
| GAATGCCTCCT | -1.51 |
| AAGTACATCCC | -0.042 |
| CAGTGACCCCT | -0.672 |
| GAGGGCTCCCC | 0.253 |
| GAGTGTGCCCT | -0.869 |
| AGAATGCTCCC | -0.92 |
| CGATGTCTCCT | -1.52 |
| CGATGGGCCCT | -1.73 |
| CAAGGTTCCCC | 1.36 |
| CAGAAGATCCT | -1.5 |
| GAAATGACCCT | -0.632 |
| AGGTACGCCCC | 0.444 |
| GGATAATCCCC | 1.51 |
| CGGGGACCCCT | 0.478 |

Target: T1, C-Rel subunit;p52 subunit (Homo sapiens;Homo sapiens, UniProt Q04864;Q00653 1-285;4-332)
T1 sequence 1: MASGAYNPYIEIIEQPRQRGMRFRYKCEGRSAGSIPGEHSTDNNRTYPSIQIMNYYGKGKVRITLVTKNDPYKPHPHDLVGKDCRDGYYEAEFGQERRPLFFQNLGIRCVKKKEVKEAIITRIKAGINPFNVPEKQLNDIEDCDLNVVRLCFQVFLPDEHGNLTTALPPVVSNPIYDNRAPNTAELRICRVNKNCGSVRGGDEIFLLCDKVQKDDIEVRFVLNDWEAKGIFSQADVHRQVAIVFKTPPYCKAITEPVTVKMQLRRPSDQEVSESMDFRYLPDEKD
T1 sequence 2: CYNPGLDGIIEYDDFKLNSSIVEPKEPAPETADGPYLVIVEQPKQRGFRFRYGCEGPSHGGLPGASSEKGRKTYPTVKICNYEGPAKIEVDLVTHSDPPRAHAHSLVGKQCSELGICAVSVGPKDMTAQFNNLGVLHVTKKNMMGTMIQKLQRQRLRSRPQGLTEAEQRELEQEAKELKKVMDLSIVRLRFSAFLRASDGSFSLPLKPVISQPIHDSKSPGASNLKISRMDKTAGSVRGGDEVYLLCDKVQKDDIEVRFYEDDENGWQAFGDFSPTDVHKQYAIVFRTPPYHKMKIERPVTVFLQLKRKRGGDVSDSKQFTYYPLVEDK
Test: as above
Conditions: dsDNA, one strand shown

| Sequence | binding signal [z-score] |
| --- | --- |
| AAGAAAGCCCT | -0.671 |
| AGGATCTCCCC | 0.953 |
| CGATGTACCCC | 0.101 |
| AGATATCTCCT | -0.83 |
| GGGAACGCCCT | 0.403 |
| AGGATAGCCCT | -0.688 |
| AAGTTATCCCC | 0.506 |
| AGAAGGCCCCT | 0.0154 |
| CGAAAGTTCCT | -0.406 |
| CGGTTATCCCT | 0.381 |
| AGAAAACTCCC | 0.947 |
| GAAAGTGCCCC | 0.511 |
| AGGTTTATCCT | -0.61 |
| GAAGAATCCCC | 1.53 |
| AAGTATGCCCC | 0.354 |
| GAGTAATTCCT | -0.195 |
| CAAAGTTTCCT | -0.21 |
| AAATACACCCC | 0.187 |
| AAGAATGTCCC | 0.463 |

| Sequence | binding signal [z-score] |
| --- | --- |
| AAATGCTTCCC | -0.384 |
| AAGATGCCCCC | 0.633 |
| GAGGTTGCCCT | -0.503 |
| CGAAGACTCCC | -0.571 |
| GGATGCATCCC | -0.672 |
| GAATGCCTCCT | -0.845 |
| AAGTACATCCC | -0.446 |
| CAGTGACCCCT | -0.427 |
| GAGGGCTCCCC | 0.154 |
| GAGTGTGCCCT | -0.582 |
| AGAATGCTCCC | -0.456 |
| CGATGTCTCCT | -0.895 |
| CGATGGGCCCT | -0.583 |
| CAAGGTTCCCC | 1.06 |
| CAGAAGATCCT | -1.07 |
| GAAATGACCCT | -0.223 |
| AGGTACGCCCC | 0.674 |
| GGATAATCCCC | 1.45 |
| CGGGGACCCCT | -0.0336 |
